Hit rate of the full screen: of about 76,000 compounds, about 1,200 (1.6%) were called active. Inconclusive results (about 4%) are left out. Calls come from the whole dose curve. What follows is part of a selection rich in actives, with near analogues and random picks from the rest. Where a call stands in place of a potency, no number is given.
molecular target: Atrial natriuretic peptide receptor 1 (Homo sapiens) (UniProt P16066); assay: Natriuretic polypeptide receptor (hNpr1) antagonism - Primary qHTS; conditions: HEK293 hNpr1 GloSensor cGMP, ANP-stimulated luminescence; series mostly up to 46.3 µM; note: nearly all actives have a fitted effect of over 60% in size
How it was run: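 HEK293 cells stably expressing human Npr1 and cGMP GloSensor pGS-40F, loaded 2 h with 2% GloSensor reagent, given compound 30 min at room temperature. Luminescence read before and 20 min after 0.1 nM hNppA.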
Potency is the fitted concentration of half-maximal effect.

Sequence of Atrial natriuretic peptide receptor 1 (Homo sapiens) (P16066 whole entry, looked up): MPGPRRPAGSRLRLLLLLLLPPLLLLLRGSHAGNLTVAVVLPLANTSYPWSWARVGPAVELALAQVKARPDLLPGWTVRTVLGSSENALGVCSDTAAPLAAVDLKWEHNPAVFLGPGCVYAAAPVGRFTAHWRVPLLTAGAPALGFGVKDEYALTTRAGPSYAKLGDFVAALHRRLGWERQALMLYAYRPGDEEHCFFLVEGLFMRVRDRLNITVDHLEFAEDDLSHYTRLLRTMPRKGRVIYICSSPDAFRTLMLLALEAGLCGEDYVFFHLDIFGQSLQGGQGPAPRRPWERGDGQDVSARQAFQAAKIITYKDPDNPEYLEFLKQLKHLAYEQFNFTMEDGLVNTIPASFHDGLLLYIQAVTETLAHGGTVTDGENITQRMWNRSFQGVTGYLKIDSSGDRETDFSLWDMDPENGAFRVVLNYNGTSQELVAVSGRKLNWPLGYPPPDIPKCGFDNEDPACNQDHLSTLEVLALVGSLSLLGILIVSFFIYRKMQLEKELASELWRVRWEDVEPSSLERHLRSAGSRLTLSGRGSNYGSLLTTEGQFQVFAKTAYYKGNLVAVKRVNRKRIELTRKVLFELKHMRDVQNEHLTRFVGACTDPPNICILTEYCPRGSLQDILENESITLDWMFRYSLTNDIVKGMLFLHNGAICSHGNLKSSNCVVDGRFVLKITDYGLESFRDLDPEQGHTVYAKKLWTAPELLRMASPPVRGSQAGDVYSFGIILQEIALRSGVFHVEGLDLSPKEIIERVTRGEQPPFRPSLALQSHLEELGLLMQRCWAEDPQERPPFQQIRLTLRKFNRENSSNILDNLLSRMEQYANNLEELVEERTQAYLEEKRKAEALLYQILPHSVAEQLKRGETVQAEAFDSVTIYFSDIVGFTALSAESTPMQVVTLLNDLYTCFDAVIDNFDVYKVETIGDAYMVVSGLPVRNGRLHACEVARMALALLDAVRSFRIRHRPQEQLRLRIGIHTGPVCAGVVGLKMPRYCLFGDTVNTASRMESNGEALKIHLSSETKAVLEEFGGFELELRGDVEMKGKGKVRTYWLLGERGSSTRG

Compound | Potency
O=C(Cc1c[nH]c2ncc(-c3ccccc3F)cc12)N1CCOCC1 | 25.1 µM (active)
COc1ccc(-c2noc(CC3CCN(C(=O)CC4CCCCC4)CC3)n2)cc1 | 6.31 µM (active)
COc1ccccc1-c1cc(-c2cn[nH]c2)c2cncn2c1 | inactive
O[C@H]1CC[C@@H](Cc2cc(-c3ccccc3)on2)O[C@@H]1CNCc1ccccc1 | inactive
COc1ccc(-c2ncc3c(n2)OCCN(Cc2ccccc2)C3=O)cn1 | inactive
Cc1cn2nc(C(=O)NCC(C)c3ccccc3)cc2c(N2CCCC2)n1 (centres undefined) | inactive
COc1ccccc1CNC(=O)CN1CCCC(CO)(CC2CC2)C1 (centres undefined) | inactive
O=C(c1ccoc1)N1CCOc2ccc(CN3CCc4ccccc4C3)cc2C1 | inactive
O=C(NCCOc1ccccc1)c1nc2c(o1)CCN(CC1CCCCC1)CC2 | inactive
Cc1noc(C)c1-c1cnc2[nH]cc(CC(=O)N3CCOCC3)c2c1 | 22.4 µM (active)
O=C(Nc1ccc(Oc2ccccc2)cc1)O[C@@H]1CO[C@H]2[C@@H]1OC[C@@H]2NS(=O)(=O)c1cccs1 | 12.6 µM (active)
O=C(c1cccc(F)c1)N1CCC(CCOc2ccc(F)cc2)C1 (centres undefined) | inactive
COc1ccc(C(=O)N[C@H]2C[C@@H](c3nc(-c4ccc(OC)cc4)no3)N(C)C2)cc1 | inactive
COc1ccc(C(=O)Nc2cccc(-c3nnc4n3CCCC4)c2)cc1 | inactive
CC(C)(CC(=O)O)CC(=O)N[C@H]1CO[C@H]2[C@@H]1OC[C@@H]2n1nnnc1-c1ccccc1 | inactive
CCCNc1cc(N2CCC(CCC(=O)NCc3ccc(Cl)cc3)CC2)ncn1 | inactive
O=C(CCC[C@H]1NC[C@@H]2C[C@H]1CN(Cc1ccccc1)C2)NCC1CC1 | inactive
COc1ccc(C(=O)N2CCC3(CC2)OC(=O)N(CC2CC2)C3(C)c2cccnc2)cn1 (centres undefined) | inactive
Cc1cccc(C(=O)N2CCC(Oc3ccc(-c4noc(C(C)C)n4)cc3)C2)c1 (centres undefined) | 11.2 µM (active)
COc1ccc(CN2C=C(C(=O)OCc3nc(C)no3)C(C)=NS2(=O)=O)cc1 | inactive
CCOCCOc1cccc(C(=O)N2CCC3(CCOCC3)CC2)c1 | inactive
O=C(Cc1cccnc1)N1CCCC(c2nc(CCOCC3CCCC3)no2)C1 (centres undefined) | inactive
C(=C\c1ccccc1)/CN1CCN(c2ncncn2)CC1 | inactive
COC(=O)c1c(NC(C)=O)c2cc(NC3CCCCCC3)cnc2n1CC1CCCO1 (centres undefined) | inactive
Cc1c(Cl)c(C(=O)N2C[C@@H](CN3CCCN(C)CC3)[C@@H](CO)C2)nn1C | inactive

Compound | Potency
COc1ccc(CNC(=O)c2cc3n(n2)CC(c2ccc4c(c2)OCO4)OC3)c(OC)c1 (centres undefined) | inactive
c1ccc(-c2noc(-c3ccccc3OC3CCNC3)n2)cc1 (centres undefined) | inactive
COc1ccc(CC(=O)N2CCC[C@H]2c2nc(-c3ccccc3)no2)cc1 | inactive
COCC(=O)NC[C@H]1CCN(Cc2cn(C)c3ccccc23)C[C@H]1N(C)C | inactive
CC(=O)N(C1CC1)C1CCOC2(CCN(C(=O)C3(c4ccccc4)CC3)CC2)C1 (centres undefined) | inactive
O=C(Nc1cccc(Cl)c1)c1cnc2c(c1)N(C(=O)CCc1ccccc1)CCC2 | inactive
O=C(C1CCOCC1)N1CCOC[C@H](Oc2ccccc2)C1 | inactive
Cc1cc(C)c(CNC(=O)c2nc(-c3cccc(CO)c3)cc3c2ccn3C)c(=O)[nH]1 | inactive
CN1CCN(C(=O)C(C)(C)Oc2nn(Cc3cccc(Cl)c3)c3ccccc23)CC1 | 15.8 µM (active)
COc1ccc(Cl)cc1-c1ccc2c(c1)C(=O)N1CCN(C(C)=O)C[C@@H]1C(=O)N2 | inactive
O=C(Cn1nc2n(c1=O)CCCC2)Nc1ccc(Cl)cc1 | inactive
CCNc1cc(N2CCC(CCC(=O)N3CCc4ccccc4C3)CC2)ncn1 | 11.2 µM (active)
Cc1ccc2nc3n(c2c1)[C@@H](CNC(=O)COc1ccccc1)COC3 | inactive
Cc1noc(C)c1-c1nccc2c(=O)cc(N3CCOCC3)oc12 | inactive
COc1ccc(-c2noc([C@@H]3CCCN3C(=O)Cc3ccccc3Cl)n2)cc1 | inactive
O=C(c1ccoc1)N1CCN(c2cc(-c3ccc(Cl)cc3)[nH]n2)CC1 | inactive
COc1ccc(CNC(=O)CN2C(=O)NC3(CCC(C(C)(C)C)CC3)C2=O)cc1OC (centres undefined) | inactive
COc1ccc(C(=O)N2CCC3(CC2)NC(=O)N(c2ccc(F)cc2)N3)cc1OC | inactive
O=C(Cc1ccc(Cl)cc1)N1CCc2c(nc3cc[nH]n3c2=O)C1 | inactive
COc1ccc(-c2cc(N3CCCN(C(=O)c4ccc(C)cc4)CC3)n[nH]2)cc1 | inactive
Cc1cc(F)ccc1NC(=O)CCC1CCCN(C(=O)c2ccc(Cl)s2)C1 (centres undefined) | inactive
O=C1c2cnc(-c3ccc(O)c(F)c3)nc2OCCN1Cc1ccccc1 | inactive
CCOc1ccccc1C(=O)NCc1nnc2cc(-c3nc(C)no3)ccn12 | inactive
CN(C)CCN(C)c1ccc(-c2nc(-c3ccccc3F)no2)cn1 | inactive
Cc1ccccc1-n1nc(CC(N)=O)nc1-c1ccc(Cn2cnnn2)cc1 | inactive

Compound | Potency
COc1ccccc1-c1[nH]nc2ncc(C(=O)N3CCN(Cc4ccccc4)CC3)nc12 | inactive
CN(C)c1cccc(-c2cnc(Nc3ccc(N4CCOCC4)cc3)c3c2CCO3)c1 | 25.1 µM (active)
COc1ccc(CNC(=O)c2cccc3c2CCN3C(=O)c2ccc(F)cc2)cc1OC | 8.91 µM (active)
COc1ccccc1C(=O)N1CCC2(CC1)CC(=O)c1ccccc1O2 | inactive
Cc1noc(C)c1-c1cc(-c2cncnc2)cn2cncc12 | inactive
O=C(C1CC1)N1CCC2(CC1)C(=O)NCN2Cc1ccc(Cl)cc1 | inactive
O=C(c1cc(F)ccc1Cl)N1CCN(c2cc(-c3ccc(F)cc3)[nH]n2)CC1 | 17.8 µM (active)
COc1ccc(CC(=O)N2CCC(Cc3nc(-c4cnccn4)no3)CC2)cc1Cl | inactive
Cc1nn2c(c1-c1ccccc1Oc1ccccc1)N(C(=O)C(C)C)CCC2 | inactive
COc1ccc(-c2cc(N3CCN(C(=O)c4cc(OC)cc(OC)c4)CC3)n[nH]2)cc1 | inactive
NC(=O)C1CCCN(CC(=O)Nc2nc3ccccc3[nH]2)C1 (centres undefined) | inactive
COc1ccc(CNC(=O)Cc2c[nH]c3ncc(-c4ccccc4)cc23)cc1OC | inactive
O=C(c1ccc(F)cc1F)N1CCN(c2cc(-c3ccc(Cl)cc3)[nH]n2)CC1 | 14.1 µM (active)
CC1=NS(=O)(=O)N(C)C=C1C(=O)OCc1nc(-c2ccccc2C)no1 | inactive
COc1cccc(C(C(=O)O)N2CCN(c3ccccn3)CC2)c1OC (centres undefined) | inactive
O=C(Cc1ccc(F)cc1)NC1CCN(c2cc(-c3ccc(Cl)cc3)[nH]n2)CC1 | inactive
O=C(c1ccnc(-c2nnc3ccc(N4CCOCC4)nn23)c1)N1CCCCC1 | inactive
O=c1[nH]c(C2CCN(Cc3ccc(F)cc3)CC2)nn1Cc1ccccc1 | inactive
COc1ccc(-c2nc(C3CC(=O)N(c4ccc(F)c(Cl)c4)C3)no2)cc1OC (centres undefined) | inactive
CC1(COCC2CC2)COc2ccc(C(=O)NCc3cccnc3)cc2N1 (centres undefined) | inactive
CN1CCCCCC(O)c2cc(C(=O)NCc3ccc(F)cc3)ccc21 (centres undefined) | inactive
Cn1cc(-c2cc(-c3cccnc3)c3cncn3c2)cn1 | inactive
CCn1ncc(N2CCC(NC(=O)c3ccccc3OC)CC2)cc1=O | inactive
COCC1CN(Cc2ccc(OC)c(OC)c2Cl)CC12CCNCC2 (centres undefined) | inactive
O=C(c1ccc(Br)cc1)N1CCN(c2cc(-c3ccccc3)[nH]n2)CC1 | inactive

Compound | Potency
Cc1noc(C)c1-c1cc(-c2ccccc2Oc2ccccc2)cn2cncc12 | 28.2 µM (active)
CN(C)c1ccc2ncc(Nc3ccccc3F)n2n1 | inactive
COc1ccc(CC(=O)N2CCC(Cc3nc(C(C)C)no3)CC2)cc1Cl | inactive
Cc1ccc(C(=O)N2CCC3(CC2)CC(=O)c2ccccc2O3)cc1 | inactive
CC(=O)NC1(C)CCN(Cc2cnc(-c3ccc4c(ccn4C)c3)s2)CC1 | inactive
Fc1ccc(-c2cnc3n[nH]c(-c4ccc5c(c4)OCO5)c3n2)cc1 | inactive
O=C(c1ccncc1)N1CCC(Cc2noc(C3CC3)n2)C1 (centres undefined) | inactive
COc1ccc(CN2CCc3nc(C(=O)N4CCOCC4)oc3CC2)cc1OC | inactive
Cc1cccc(CN2CCc3nc(C(=O)Nc4ccc(Cl)cc4)oc3CC2)c1 | 8.91 µM (active)
CCCN1C(=O)Cc2ccccc2C1C(=O)NCc1cccc(OC)c1OC (centres undefined) | inactive
CN(C)C(=O)c1n[nH]c2c1CN(C(=O)c1cccc(C(F)(F)F)c1)CC2 | inactive
Cc1cc(N2CCCC(Cn3cc(Cc4ccccc4)nn3)C2)nc(N)n1 (centres undefined) | 7.94 µM (active)
Cc1cc(CNC(=O)c2ccc(-c3ccccc3Cl)o2)n(C)n1 | 11.2 µM (active)
COc1cccc(CNC(=O)Cn2c(N(C)Cc3ccccc3)nc(C)cc2=O)c1OC | 15.8 µM (active)
COc1ccc(NC(=O)c2ccc3c(c2)N(C(=O)c2ccc(F)cc2)CC3)c(C)c1 | inactive
CCCCSc1nc(N)cc(N2CCCC(OCc3cccnc3)C2)n1 (centres undefined) | inactive
O=C(Nc1ccc(Cl)cc1)c1nc2c(o1)CCN(Cc1ccsc1)CC2 | 8.91 µM (active)
Cc1ccc2c(c1)nc1n2[C@@H](CNC(=O)c2ccccc2)COC1 | inactive
CC(C)(C)CC(=O)N1CC[C@H](NC(=O)Nc2ccc(F)cc2F)[C@H]1C(=O)N[C@H](Cc1ccccc1)C(N)=O | inactive
N#Cc1cccc(CN2CCC(C3=NC(O)c4cc(F)ccc4N3)CC2)c1 (centres undefined) | 8.91 µM (active)
Cc1ccc(C2=NC3(CCN(C(=O)c4ccc(C#N)cc4)CC3)ON2)cc1 | inactive
COc1ccc(-c2cn3c(n2)CO[C@@H](CNCc2ccc(F)c(F)c2)C3)cc1 | inactive
O=C(c1ccccc1)N1CCOc2ccc(CN3CCc4ccccc4C3)cc2C1 | inactive
CCCn1cnc2c1CN(S(=O)(=O)Cc1ccccc1)[C@H](C(=O)OC)C2 | inactive
